The values below come from PubChem BioAssay (EPA / NIEHS).

“And” between values parts separate entries of the source, which are not always exact repeats. Equal entries are not always repeated. The source holds several records for some structures; these can differ, active in one and inactive in another. The source made the active and inactive calls. The calls were made as follows: active = hit-call score of the fitted dose curve at least 0.9, where 1 is the maximum; inactive = score below 0.9.

The nature of the first experiment: APR_HepG2_CellCycleArrest_24hr: Apredica 24-hour HepG2 Assay for Cell Cycle Arrest (AID 2282905).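 Also: cell cycle arrest scored as ratio of 2N to 4N nuclear DNA content.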 The settings on record: imaging, actives raise or lower the signal. An outline of the steps: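 Cell cycle arrest is scored from nuclear DNA content measured by high-content imaging of Hoechst 33342-stained HepG2 cells following 24-hour treatment at ten concentrations up to 200 uM, with DMSO as baseline.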
With `O=C(O)COc1nc(Cl)c(Cl)cc1Cl`, the result was inactive.
Turning to `CC(C)(C)c1ccc(CSc2cnn(C(C)(C)C)c(=O)c2Cl)cc1`, the AC50 is 16.1 µM (active).
For `COC(=O)C(C)Oc1ccc(Oc2ccc(Cl)cc2Cl)cc1` (centres undefined), the compound was classed as inactive.
Same read-out and setting: as for `CCOC(=O)C(Cl)Cc1cc(-n2nc(C)n(C(F)F)c2=O)c(F)cc1Cl` (centres undefined), the entry is “inactive”.
The same measure, in the same setting: as for `CC1=C(C(=O)Nc2ccccc2)SCCO1`, the entry is “inactive”.
Take `COc1cnc(OC)n2nc(NS(=O)(=O)c3c(OCC(F)F)cccc3C(F)(F)F)nc12`: the outcome was inactive.
Take `CO/C=C(/C(=O)OC)c1ccccc1Oc1cc(Oc2ccccc2C#N)ncn1`: the AC50 is 39.3 µM (active) and 692 nM (active); the outcome was inactive.
As for `CCOC(=O)CC(SP(=S)(OC)OC)C(=O)OCC` (centres undefined), the call was inactive.
Still for that read-out and setting: as for `CC(C)Oc1cc(-n2nc(C(C)(C)C)oc2=O)c(Cl)cc1Cl`, the entry is “inactive”.
The same measure, in the same setting: as for `N#CC(CCc1ccc(Cl)cc1)(Cn1cncn1)c1ccccc1` (centres undefined), the entry is “inactive”.
On the same count and under the same terms, as for `Cc1c(F)c(F)c(COC(=O)C2C(/C=C(\Cl)C(F)(F)F)C2(C)C)c(F)c1F` (centres undefined), the entry is “inactive”; as for `COc1nc(C)nc(NC(=O)NS(=O)(=O)c2ccccc2Cl)n1`, “inactive”.
In the case of `CCCCNC(=O)n1c(NC(=O)OC)nc2ccccc21`, the AC50 was 22.7 µM (active).
As to `COC(=O)c1ccccc1C(=O)OC`, the call was inactive.
In the case of `COP(=S)(OC)Oc1nc(Cl)c(Cl)cc1Cl`, the compound was called inactive.
Same read-out and setting: as for `Cc1cc(Cl)ccc1OCC(=O)O`, the entry is “inactive”.
Turning to `CON(C)C(=O)Nc1ccc(Cl)c(Cl)c1`, the AC50 was 31.2 µM (active).
Take `COc1ccc(C(c2ccc(OC)cc2)C(Cl)(Cl)Cl)cc1`: the result was inactive.
Still for that read-out and setting: the entry for `CCNc1nc(Cl)nc(NCC)n1` is “inactive”.
`CCCN(CCC)c1c([N+](=O)[O-])cc(S(N)(=O)=O)cc1[N+](=O)[O-]`: the AC50 was 34.9 µM (active) and the result was inactive.
As to `CC(Oc1ccc(Cl)cc1Cl)C(=O)O` (centres undefined), the compound was called inactive.
On the same count and under the same terms, as for `CN(C)C(=S)SSC(=S)N(C)C`, the entry is “inactive”.
Turning to `CCON=C(CC)C1=C(O)CC(c2c(C)cc(C)cc2C)CC1=O` (centres undefined), the compound was classed as inactive.
Still for that read-out and setting: as for `CS/C(C)=N/OC(=O)N(C)SN(C)C(=O)O/N=C(\C)SC`, the entry is “inactive”; as for `CCCCNC(=O)OCC#CI`, “inactive”; as for `C=CCC1=C(C)[C@@H](OC(=O)[C@@H]2[C@@H](C=C(C)C)C2(C)C)CC1=O`, “inactive”.

The next experiment is described as follows: APR_HepG2_StressKinase_1hr: Apredica 1-hour HepG2 Assay for Stress Kinase (AID 2282906). To be noted: HepG2 stress kinase (phospho-c-Jun) imaging, actives raise or lower the signal. A digest of the protocol: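 HepG2 cells dosed 0.39-200 uM (0.5% DMSO) for 1 h, then formaldehyde-fixed. Stress kinase read by phospho-c-Jun immunofluorescence using high-content imaging; bidirectional fit vs DMSO.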
As for `O=C(O)COc1nc(Cl)c(Cl)cc1Cl`, the call was inactive.
The same measure, in the same setting: as for `CC(C)(C)c1ccc(CSc2cnn(C(C)(C)C)c(=O)c2Cl)cc1`, the entry is “inactive”.
Same read-out and setting: the entry for `COC(=O)C(C)Oc1ccc(Oc2ccc(Cl)cc2Cl)cc1` (centres undefined) is “inactive”; for `CCOC(=O)C(Cl)Cc1cc(-n2nc(C)n(C(F)F)c2=O)c(F)cc1Cl` (centres undefined) it is “inactive”; for `CC1=C(C(=O)Nc2ccccc2)SCCO1` it is “inactive”.
On to `COc1cnc(OC)n2nc(NS(=O)(=O)c3c(OCC(F)F)cccc3C(F)(F)F)nc12`, for which the compound was classed as inactive.
Same read-out and setting: as for `CO/C=C(/C(=O)OC)c1ccccc1Oc1cc(Oc2ccccc2C#N)ncn1`, the entry is “inactive”.
On the same count and under the same terms, as for `CCOC(=O)CC(SP(=S)(OC)OC)C(=O)OCC` (centres undefined), the entry is “inactive”.
Still for that read-out and setting: the entry for `CC(C)Oc1cc(-n2nc(C(C)(C)C)oc2=O)c(Cl)cc1Cl` is “inactive”; for `N#CC(CCc1ccc(Cl)cc1)(Cn1cncn1)c1ccccc1` (centres undefined) it is “inactive”; for `Cc1c(F)c(F)c(COC(=O)C2C(/C=C(\Cl)C(F)(F)F)C2(C)C)c(F)c1F` (centres undefined) it is “inactive”.
Regarding `COc1nc(C)nc(NC(=O)NS(=O)(=O)c2ccccc2Cl)n1`, the outcome was inactive.
For the compound `CCCCNC(=O)n1c(NC(=O)OC)nc2ccccc21`, the compound was classed as inactive.
Regarding `COC(=O)c1ccccc1C(=O)OC`, the outcome was inactive.
Still for that read-out and setting: as for `COP(=S)(OC)Oc1nc(Cl)c(Cl)cc1Cl`, the entry is “inactive”; as for `Cc1cc(Cl)ccc1OCC(=O)O`, “inactive”; as for `CON(C)C(=O)Nc1ccc(Cl)c(Cl)c1`, “inactive”.
On to `COc1ccc(C(c2ccc(OC)cc2)C(Cl)(Cl)Cl)cc1`, for which the compound was called inactive.
Same read-out and setting: as for `CCNc1nc(Cl)nc(NCC)n1`, the entry is “inactive”.
Regarding `CCCN(CCC)c1c([N+](=O)[O-])cc(S(N)(=O)=O)cc1[N+](=O)[O-]`, the compound was called inactive.
On to `CC(Oc1ccc(Cl)cc1Cl)C(=O)O` (centres undefined), for which the compound was classed as inactive.
Regarding `CN(C)C(=S)SSC(=S)N(C)C`, the AC50 was 3.07 µM (active).
Take `CCON=C(CC)C1=C(O)CC(c2c(C)cc(C)cc2C)CC1=O` (centres undefined): the call was inactive.
The same measure, in the same setting: the entry for `CS/C(C)=N/OC(=O)N(C)SN(C)C(=O)O/N=C(\C)SC` is “inactive”; for `CCCCNC(=O)OCC#CI` it is “inactive”; for `C=CCC1=C(C)[C@@H](OC(=O)[C@@H]2[C@@H](C=C(C)C)C2(C)C)CC1=O` it is “inactive”.

The nature of a further experiment: APR_HepG2_NuclearSize_24hr: Apredica 24-hour HepG2 Assay for Nuclear Size (AID 2282907). To be noted: high-content imaging, actives raise or lower the signal. An outline of the steps:
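Compounds in DMSO (final 0.5%) were added to human HepG2 hepatoma cells at ten concentrations up to 200 uM for 24 hr. Fixed nuclei were stained with Hoechst 33342, and nuclear diameter was quantified from automated images.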
`CC(C)(C)c1ccc(CSc2cnn(C(C)(C)C)c(=O)c2Cl)cc1`: the result was inactive.
Still for that read-out and setting: the entry for `CCOC(=O)C(Cl)Cc1cc(-n2nc(C)n(C(F)F)c2=O)c(F)cc1Cl` (centres undefined) is “inactive”.
Regarding `CC1=C(C(=O)Nc2ccccc2)SCCO1`, the outcome was inactive.
For `COc1cnc(OC)n2nc(NS(=O)(=O)c3c(OCC(F)F)cccc3C(F)(F)F)nc12`, the result was inactive.
For the compound `CCOC(=O)CC(SP(=S)(OC)OC)C(=O)OCC` (centres undefined), the call was inactive.
The same measure, in the same setting: as for `N#CC(CCc1ccc(Cl)cc1)(Cn1cncn1)c1ccccc1` (centres undefined), the entry is “inactive”; as for `Cc1c(F)c(F)c(COC(=O)C2C(/C=C(\Cl)C(F)(F)F)C2(C)C)c(F)c1F` (centres undefined), “inactive”; as for `COc1nc(C)nc(NC(=O)NS(=O)(=O)c2ccccc2Cl)n1`, “inactive”.
Still for that read-out and setting: as for `COP(=S)(OC)Oc1nc(Cl)c(Cl)cc1Cl`, the entry is “inactive”; as for `Cc1cc(Cl)ccc1OCC(=O)O`, “inactive”; as for `COc1ccc(C(c2ccc(OC)cc2)C(Cl)(Cl)Cl)cc1`, “inactive”.
On the same count and under the same terms, as for `CCNc1nc(Cl)nc(NCC)n1`, the entry is “inactive”; as for `CC(Oc1ccc(Cl)cc1Cl)C(=O)O` (centres undefined), “inactive”.
In the case of `CCON=C(CC)C1=C(O)CC(c2c(C)cc(C)cc2C)CC1=O` (centres undefined), the result was inactive.
For `CCCCNC(=O)OCC#CI`, the compound was called inactive.

For orientation: AC50 means the concentration at which the activity in the assay is half-maximal.
